Data on 23 compounds can be found in ChEMBL document CHEMBL5606460, “ASAP - DENV-2 NS2B-NS3 protease fluorescence single point” (2024).

Structures are written as SMILES. The campaign covered roughly 2,000 compounds. About 110 (5.5%) showed an effect of 50% or more. The sample as a whole holds a higher share of strong results than the screen did.

The assay addresses Genome polyprotein (dengue virus type 2) (UniProt P29990).
Setting [1] is: Thailand/16681/1984, Concentration 25.0 uM, Number of replicates 1.0.

On to `COc1ccc(S(=O)(=O)N2CCC(C(=O)Nc3nc4ccccc4s3)CC2)cc1`, for which the inhibition (as a rule, the relative decrease from the control value, in per cent) was 2.28% (Thailand/16681/1984, Concentration 49.5 uM, Number of replicates 2.0, Standard deviation 1.3648800018415175 %); 4.97% (Thailand/16681/1984, Concentration 99.01 uM, Number of replicates 2.0, Standard deviation 0.35874487080545164 %); 5.55% (Thailand/16681/1984, Concentration 198.0 uM, Number of replicates 2.0, Standard deviation 3.7738315130637563 %).
As to `COc1ccc(S(=O)(=O)n2nc(OC(=O)c3cccc(-c4ccccc4Cl)c3)cc2N)cc1`, the inhibition by setting is: (Thailand/16681/1984, Concentration 49.5 uM, Number of replicates 2.0, Standard deviation 1.4490153953002987 %) 18.8%; (Thailand/16681/1984, Concentration 99.01 uM, Number of replicates 2.0, Standard deviation 0.6098804079928887 %) 22.4%; (Thailand/16681/1984, Concentration 198.0 uM, Number of replicates 2.0, Standard deviation 5.725656788050292 %) 25.3%.
In the case of `CCCC[C@H](N)C(=O)N[C@H](C(=O)NCc1ccc(C(N)=O)cc1)c1ccc(OCc2ccccc2)cc1`, the inhibition by setting is: (Thailand/16681/1984, Concentration 49.5 uM, Number of replicates 2.0, Standard deviation 0.2650581585371317 %) -6.18%; (Thailand/16681/1984, Concentration 99.01 uM, Number of replicates 2.0, Standard deviation 5.609533791033077 %) 63.5%; (Thailand/16681/1984, Concentration 198.0 uM, Number of replicates 2.0, Standard deviation 0.01804559465842439 %) 99.8%.
As for `C[C@@H](NCc1ccc(C(N)=O)cc1)c1ccc(OCc2ccccc2)cc1`, the inhibition (Thailand/16681/1984, Concentration 49.5 uM, Number of replicates 2.0, Standard deviation 1.6752456853530722 %) came out at 0.14%; the inhibition (Thailand/16681/1984, Concentration 99.01 uM, Number of replicates 2.0, Standard deviation 1.116678580733439 %) was 0.358%; the inhibition (Thailand/16681/1984, Concentration 198.0 uM, Number of replicates 2.0, Standard deviation 0.6068608391781741 %) is -0.175%.
For `CCCC[C@H](N)C(=O)N[C@@H](C(=O)NCc1ccc(C(N)=O)cc1)c1ccc(OCc2ccccc2)cc1`, the inhibition is, setting by setting: (Thailand/16681/1984, Concentration 49.5 uM, Number of replicates 2.0, Standard deviation 0.45534308736890416 %) -4.77%; (Thailand/16681/1984, Concentration 99.01 uM, Number of replicates 2.0, Standard deviation 0.9591594337975816 %) 6.09%; (Thailand/16681/1984, Concentration 198.0 uM, Number of replicates 2.0, Standard deviation 4.328590586700157 %) 82.3%.
Turning to `NC(=O)c1ccc(CNC(=O)NCc2ccc(OCc3ccccc3)cc2)cc1`, the inhibition (Thailand/16681/1984, Concentration 49.5 uM, Number of replicates 2.0, Standard deviation 0.6584955649548859 %) was -0.275%; the inhibition (Thailand/16681/1984, Concentration 99.01 uM, Number of replicates 2.0, Standard deviation 0.579227797958503 %) stood at 0.348%; the inhibition (Thailand/16681/1984, Concentration 198.0 uM, Number of replicates 2.0, Standard deviation 0.34476708449941224 %) was -0.309%.
As to `CCCCCC(=O)N[C@H](C(=O)Nc1ccc(C(N)=O)cc1)c1ccc(OCc2ccccc2)cc1`, the inhibition is, setting by setting: (Thailand/16681/1984, Concentration 49.5 uM, Number of replicates 2.0, Standard deviation 0.6010644427830669 %) 0.424%; (Thailand/16681/1984, Concentration 99.01 uM, Number of replicates 2.0, Standard deviation 0.8411278167455505 %) 0.131%; (Thailand/16681/1984, Concentration 198.0 uM, Number of replicates 2.0, Standard deviation 0.2400633914962311 %) -0.732%.
Turning to `NC(=O)c1ccc(CNC(=O)c2ccc(OCc3ccccc3)cc2)cc1`, the inhibition is, setting by setting: (Thailand/16681/1984, Concentration 49.5 uM, Number of replicates 2.0, Standard deviation 3.419970703357444 %) -0.579%; (Thailand/16681/1984, Concentration 99.01 uM, Number of replicates 2.0, Standard deviation 3.9573061855257445 %) -0.365%; (Thailand/16681/1984, Concentration 198.0 uM, Number of replicates 2.0, Standard deviation 3.324054675683989 %) -1.19%.
For `COc1ccccc1C1CCN(C(=O)C2CCN(c3ccc(C=O)cc3)CC2)CC1`, under setting [1], the inhibition was determined as 12.3%.
Turning to `CN(C)Cc1ccc(C(=O)Nc2cc(Cl)cc(C(=O)NC(C)(C)CO)c2)[nH]1`, the inhibition runs as follows: (Thailand/16681/1984, Concentration 49.5 uM, Number of replicates 2.0, Standard deviation 0.5051399787428742 %) 0.205%; (Thailand/16681/1984, Concentration 99.01 uM, Number of replicates 2.0, Standard deviation 1.5521383022614499 %) 0.663%; (Thailand/16681/1984, Concentration 198.0 uM, Number of replicates 2.0, Standard deviation 0.5964116239079592 %) 5.64%.
As for `CCN(Cc1cc(Br)ccc1F)C(=O)C1CCN(c2ccc(C=O)cc2)CC1`, the inhibition under setting [1] came to 15.9%.
`Cc1cc(Cl)c2cccc(N)c2n1`: the inhibition reads like this: (Thailand/16681/1984, Concentration 49.95 uM, Number of replicates 2.0, Standard deviation 0.6589137143756747 %) 13.5%; (Thailand/16681/1984, Concentration 99.9 uM, Number of replicates 2.0, Standard deviation 0.20071745394997703 %) 27.6%.
For `Cc1cc(Cl)c2c(N)ccc(C)c2n1`, the inhibition by setting is: (Thailand/16681/1984, Concentration 49.95 uM, Number of replicates 2.0, Standard deviation 5.268842944255752 %) 34.7%; (Thailand/16681/1984, Concentration 99.9 uM, Number of replicates 2.0, Standard deviation 0.5758298004935433 %) 94.7%.
With `Cc1cc(N)c2c(Cl)ccc(Cl)c2n1`, the inhibition (Thailand/16681/1984, Concentration 49.95 uM, Number of replicates 2.0, Standard deviation 8.427681720895945 %) is -5.26% and the inhibition (Thailand/16681/1984, Concentration 99.9 uM, Number of replicates 2.0, Standard deviation 7.565581927359314 %) was -3.92%.
Turning to `Cc1cc(CO)c2cccc(Cc3cccc(NC(=O)c4cnn(Cc5c(C)noc5C)c4)c3)c2n1`, the inhibition is -3.7% (Thailand/16681/1984, Concentration 49.95 uM, Number of replicates 2.0, Standard deviation 1.4870028556253494 %) and -0.8% (Thailand/16681/1984, Concentration 99.9 uM, Number of replicates 2.0, Standard deviation 1.816697484259061 %).
As to `O=C(O)c1cccc(NC(=O)c2cccc(OCc3c(Cl)cccc3Cl)c2)c1`, the inhibition was found to be 14.9% (Thailand/16681/1984, Concentration 49.5 uM, Number of replicates 2.0, Standard deviation 0.517131041635451 %); 47.1% (Thailand/16681/1984, Concentration 99.01 uM, Number of replicates 2.0, Standard deviation 0.3657402361338958 %); 92.1% (Thailand/16681/1984, Concentration 198.0 uM, Number of replicates 2.0, Standard deviation 0.23203020217005468 %).
Turning to `O=C(Nc1ccc(O)cc1)c1cccc(OCc2c(Cl)cccc2Cl)c1`, the inhibition was determined as 5.85% (Thailand/16681/1984, Concentration 49.5 uM, Number of replicates 2.0, Standard deviation 0.38856258601515087 %); 9.28% (Thailand/16681/1984, Concentration 99.01 uM, Number of replicates 2.0, Standard deviation 1.1651546847054868 %); 12.6% (Thailand/16681/1984, Concentration 198.0 uM, Number of replicates 2.0, Standard deviation 0.8272279968409002 %).
For the compound `O=C(Nc1cccc(O)c1)c1cccc(OCc2c(Cl)cccc2Cl)c1`, the inhibition reads like this: (Thailand/16681/1984, Concentration 49.5 uM, Number of replicates 2.0, Standard deviation 2.2599777431890864 %) 6.58%; (Thailand/16681/1984, Concentration 99.01 uM, Number of replicates 2.0, Standard deviation 0.8121141369648937 %) 8.41%; (Thailand/16681/1984, Concentration 198.0 uM, Number of replicates 2.0, Standard deviation 0.4931997238761773 %) 11.9%.
Turning to `Cc1cc(CO)c2cccc(Cc3cccc(NC(=O)[C@@H]4CC(=O)CCN4)c3)c2n1`, the inhibition by setting is: (Thailand/16681/1984, Concentration 49.95 uM, Number of replicates 2.0, Standard deviation 0.827370284601473 %) 15.8%; (Thailand/16681/1984, Concentration 99.9 uM, Number of replicates 2.0, Standard deviation 0.7401310286309556 %) 32.9%.
For the compound `CCCCCC(=O)N[C@H](C(=O)NCc1ccc(N)nc1)c1ccc(OCc2ccccc2)cc1`, the inhibition is -5.35% (Thailand/16681/1984, Concentration 49.5 uM, Number of replicates 2.0, Standard deviation 0.5514996049599625 %); 2.25% (Thailand/16681/1984, Concentration 99.01 uM, Number of replicates 2.0, Standard deviation 6.42872691267386 %); -1.4% (Thailand/16681/1984, Concentration 198.0 uM, Number of replicates 2.0, Standard deviation 0.7744386054656718 %).
Consider `NCc1cccc(NC(=O)Cc2ccc(OCc3ccccc3)cc2)c1`, for which the inhibition is, setting by setting: (Thailand/16681/1984, Concentration 49.5 uM, Number of replicates 2.0, Standard deviation 0.3616312555788717 %) -3.09%; (Thailand/16681/1984, Concentration 99.01 uM, Number of replicates 2.0, Standard deviation 0.27421312838327405 %) -2.89%; (Thailand/16681/1984, Concentration 198.0 uM, Number of replicates 2.0, Standard deviation 0.0354621897496722 %) -1.31%.
With `CCCCCC(=O)N[C@H](C(=O)NCc1cccc(CN)c1)c1ccc(OCc2ccccc2)cc1`, the inhibition was -3.44% (Thailand/16681/1984, Concentration 49.5 uM, Number of replicates 2.0, Standard deviation 0.6286197397778024 %); 65.8% (Thailand/16681/1984, Concentration 99.01 uM, Number of replicates 2.0, Standard deviation 10.030102962525104 %); 98.7% (Thailand/16681/1984, Concentration 198.0 uM, Number of replicates 2.0, Standard deviation 0.2962336766184579 %).
For the compound `NCc1cccc(NC(=O)[C@@H](NC(=O)OCc2ccccc2)c2ccc(F)cc2)c1`, the inhibition (Thailand/16681/1984, Concentration 49.5 uM, Number of replicates 2.0, Standard deviation 2.4011437232418986 %) was -4.62%; the inhibition (Thailand/16681/1984, Concentration 99.01 uM, Number of replicates 2.0, Standard deviation 1.9050608177527883 %) was -3.96%; the inhibition (Thailand/16681/1984, Concentration 198.0 uM, Number of replicates 2.0, Standard deviation 2.2061626239616485 %) is -3.52%.
